Assay outcomes as filed in PubChem BioAssay.
ssDAF12 agonist – activators of S. stercoralis DAF-12 nuclear receptor; activation, % at 6.8 µM; HEK293 ssDAF-12/GRIP1 lit1-tk-luc reporter, luminescence; % of 3 µM dafachronic acid response; hit rate 1% among 370,000;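 active means activation above the mean over all tested compounds plus 3 SD, cut at about 0.9% in these data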
DAX1 inh-1 – DAX1 (NR0B1) inhibition, primary screen; inhibition, % at 6.8 µM; HEK293T StAR-luciferase reporter, SF-1/DAX-1 repression relief; hit rate 1.1% among 370,000; AID 652010;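 active means inhibition above the mean over all tested compounds plus 3 SD, cut at about 3.6% in these data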;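 further: higher inhibition means more luminescence from relief of DAX-1 repression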
DAX1 inh-2 – inhibitors of human orphan nuclear receptor DAX1 (NR0B1) | hit rate 0.99% among 340,000 | inhibition, % at 6.75 µM | HEK293 Gal4-DAX1 luciferase reporter, luminescence | P51843;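 active means inhibition above the mean over all tested compounds plus 3 SD, cut at about 4.2% in these data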;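 further: inhibition shows as a rise in luminescence from relieved DAX1 repression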
hgDAF-12 ag – hgDAF-12 agonism, primary luciferase screen; HEK293 GAL4-hgDAF12 UAS-luciferase reporter, agonist luminescence; normalized to butyrate control; activation, % at 6.8 µM; hit rate 1.8% among 370,000;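 active means activation above a cutoff set at the mean of all screened compounds plus 3 SD, cut at about 10% in these data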
hcDAF12 agonist – activators of H. contortus DAF-12 nuclear receptor; HEK293 hcDAF-12 lit1-tk-luc reporter, luminescence; 0% DMSO, 100% Δ7-dafachronic acid; activation, % at 6.8 µM; hit rate 1.4% among 370,000; AID 652067;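 active means activation above the mean of all tested compounds plus 3 SD, cut at about 5.5% in these data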
LXRb hcDAF ctr – activates human LXR-beta, counter-screen for hcDAF-12 agonists; shares compounds with hcDAF12 agonist; HEK293 Gal4-LXR tk-luc reporter, luminescence, 24 h; normalized: DMSO 0%, positive control 100%; activation, % at 6.8 µM; 3,400 tested, under 10 active; AID 743027;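 active means mean percent activation of the reporter above a cutoff set as the average over tested compounds plus their standard deviation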
Target sequence (P55055 whole entry, looked up, the tested form may be a part): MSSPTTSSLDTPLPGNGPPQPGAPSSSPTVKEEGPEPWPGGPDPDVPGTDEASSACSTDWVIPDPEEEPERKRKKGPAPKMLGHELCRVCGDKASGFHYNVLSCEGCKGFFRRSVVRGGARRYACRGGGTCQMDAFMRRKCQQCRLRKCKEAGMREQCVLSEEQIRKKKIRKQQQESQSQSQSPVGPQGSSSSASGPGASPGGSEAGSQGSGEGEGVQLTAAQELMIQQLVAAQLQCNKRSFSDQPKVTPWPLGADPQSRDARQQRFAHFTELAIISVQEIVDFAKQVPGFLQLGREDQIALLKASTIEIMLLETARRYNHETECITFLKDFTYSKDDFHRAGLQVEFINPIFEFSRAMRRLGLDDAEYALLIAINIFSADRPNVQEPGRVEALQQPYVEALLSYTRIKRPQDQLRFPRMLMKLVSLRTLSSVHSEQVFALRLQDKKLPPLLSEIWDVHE
hcDAF12 ag – confirmation of H. contortus DAF-12 agonists; activation, % at 6.8 µM; shares compounds with hcDAF12 agonist; AID 743032; hit rate 61% among 3,400; HEK293 hcDAF-12 lit1-tk-luc reporter, luminescence; % of Δ7-dafachronic acid response;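 active means mean activation across triplicate tests above the threshold derived from the earlier primary screen, cut at about 5.5% in these data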
A number is an active result; n = inactive; x = no result shown. In the library only some 4.1% were active in any assay of this set; here they are far more common.

SMILES | ssDAF12 agonist | DAX1 inh-1 | DAX1 inh-2 | hgDAF-12 ag | hcDAF12 agonist | LXRb hcDAF ctr | hcDAF12 ag
CN(C)c1cccc(NC(=O)c2ccco2)c1 | n | n | n | n | 6.7 | n | n
CCCCCCCCN1C(=O)[C@@H](CC(=O)NCc2cccc(C(F)(F)F)c2)C[C@@]2(C(=O)OC)C1=C[C@H](C(C)C)O[C@@H]2C1CC1 | n | n | x | n | n | x | x
COC(=O)C1=C(Nc2ccccc2NC(=O)c2ccccc2C(=O)O)CSC1 | 1.7 | n | n | n | 7.5 | n | n
CC1=NN(C(N)=S)C(=O)C1N=Nc1ccc(Br)cc1 (configuration not stated) | n | n | n | n | 9.8 | n | 12.4
Cc1ccc(NC(=O)c2ccc(OC(=O)COc3cccc(Cl)c3)cc2)cc1 | n | 3.9 | n | 11.7 | 7.6 | n | n
COC(=O)CCc1nc2ccccc2[nH]c1=O | n | n | n | n | n | x | x
Cc1nn(-c2ccc(Br)cc2)c(=O)c2ccccc12 | 1.7 | n | n | 11 | 11 | n | 11
Cc1ccc(O)c(C2=NNC(O)(C(F)(F)F)C2)c1 (configuration not stated) | n | n | n | n | n | x | x
Cc1cccc(-c2cc3c(N=O)c4ccccc4c-3n[nH]2)c1 | 1.2 | 3.9 | 6.9 | 17.0 | 12.1 | n | 16.6
O=C(NCc1ccc(C(F)(F)F)cc1)O[C@H]1CC[C@@]23CCCN2C(=O)CCC[C@H]3C1 | n | x | x | n | n | x | x
CCOC(=O)c1ccc2c(c1)nc(-c1ccccn1)n2CC | 0.9 | n | n | n | 7.6 | n | 8.7
O=c1[nH]c(-[n+]2ccc3ccccc3c2)c(/C=N/N=C(\[O-])c2ccccc2)s1 | n | n | n | n | 9.0 | n | n
Nc1[nH]c2cc(Cl)ccc2c1C(=O)NCCc1ccc(Cl)cc1 | n | n | x | n | 6.6 | n | 7.2
O=C(N/N=C/c1ccc(Cl)cc1)c1n[nH]c2c1CCCC2 | n | n | n | n | n | x | x
O=C1c2ccccc2S(=O)(=O)c2cc(N3CCOCC3)ccc21 | n | n | n | n | 6.6 | n | n
Cc1ccc(C)c2c1N(Cc1ccccc1)C(=O)C21OCCO1 | n | n | n | n | n | x | x
COc1ccccc1CNC(=O)c1ccc(S(=O)(=O)N(C)c2ccccc2)cc1 | n | n | n | n | n | x | x
c1ccc(-c2csc(Nc3ccccn3)n2)cc1 | 2.7 | n | n | 18 | 14 | n | 17
CSc1ccc(CN(C)C(=O)C23CC4CC(CC(Cl)(C4)C2)C3)cc1 | n | n | n | n | n | x | x
O=C1CCOc2cc(OCc3ccccc3)ccc21 | n | n | n | 12.5 | 9.2 | n | 6.2
COc1ccc(-c2ccc(N3C(c4ccsc4)=Cc4ccc(F)cc4C3c3c[nH]c4ccccc34)cc2)cc1 (configuration not stated) | 1.5 | n | x | n | 8.5 | n | 6.9
Cc1ccc2nc(NC(=O)COC(=O)CSc3nc(C)cc(C)n3)sc2c1 | n | n | n | n | 9.6 | n | 8.7
CSc1ccccc1NC(=O)CN(C)Cc1ccc(Br)cc1 | n | n | n | n | n | x | x
CCCCN1CN2Cc3cc(OC)ccc3C2CS1(=O)=O (configuration not stated) | n | n | x | n | n | x | x
COc1ccc(/C=C/c2nc3ccccc3n2C)cc1 | n | n | n | n | n | x | x
SMILES | ssDAF12 agonist | DAX1 inh-1 | DAX1 inh-2 | hgDAF-12 ag | hcDAF12 agonist | LXRb hcDAF ctr | hcDAF12 ag
CSc1nnc(-c2cc3c(s2)-c2ccccc2CC3)o1 | 2.6 | n | n | 10.7 | 9.8 | n | 10.7
CCCC(=O)Nc1c2c(nn1-c1cccc(C)c1C)CS(=O)(=O)C2 | n | n | n | n | 8.1 | n | n
C=CCNC(=O)CN(C(=O)c1ccncn1)c1cccc(Br)c1 | n | n | x | n | n | x | x
O=C(Nc1ccccn1)c1ccc2ccccc2c1O | 1.5 | n | n | n | 8.4 | n | 8.7
CC(=O)NCc1ccc(S(=O)(=O)N/N=C/c2ccc(Br)cc2)cc1 | n | n | n | n | 9.0 | n | n
O=C(NC1CCCCN(Cc2cccc(C(F)(F)F)c2)C1=O)c1ccc(Cl)c(Cl)c1 (configuration not stated) | n | n | x | n | n | x | x
C/C(=N\NC(=S)Nc1ccc(C)c(C)c1)c1ccc(N2CCOCC2)cc1 | n | n | n | n | 6.9 | n | n
CC1CC1C(=O)Nc1nc2ccc(Cl)cc2s1 (configuration not stated) | n | n | n | n | 7.0 | n | 6.2
CCCc1cc(=O)n2[nH]c(-c3cccc(Br)c3)cc2n1 | n | n | 5.6 | n | 7.7 | n | 7.3
O=C(O)c1cc(N/N=C/c2c[nH]c3ccccc23)ccc1Cl | 3.2 | n | n | n | 8.6 | n | 10.4
O=C(Nc1ccc(O)cc1)c1ccc2c(c1)C(=O)N(N1C(=O)c3ccccc3C1=O)C2=O | n | n | n | n | n | x | x
CC[C@@H](C)[C@@H](C(=O)N1CCN(C(=O)OC(C)(C)C)CC1)n1cc(CCCCNC(=O)OC(C)(C)C)nn1 | n | n | n | n | n | x | x
C=CCN1[C@H](Cc2ccccc2)COc2cccc(N3CCSCC3)c2S1(=O)=O | n | n | x | n | n | x | x
Cc1ccc(-c2cc(C(F)F)n3ncc(C(=O)N4CCCc5ccccc54)c3n2)cc1 | n | n | n | n | 6.6 | n | n
CN(CC(=O)Nc1ccccc1Cl)C(=O)CSc1nc2ccccc2s1 | n | n | n | n | n | x | x
CNC(=O)c1csc(-c2cccs2)n1 | n | n | n | n | n | x | x
CCOc1[nH]n(-c2ccccc2)c(=O)c1C=Nc1ccc(C(=O)OC)cc1 | n | n | n | n | 7.6 | n | n
COc1ccc([C@H]2C[C@@H](O)[C@H](n3cc(COC(=O)c4ccccc4)nn3)CN2C(=O)c2cccs2)cc1 | n | n | n | n | n | x | x
Clc1ccc(OCCCCN2CCc3ccccc3C2)cc1 | n | n | n | n | 10.3 | n | n
Cc1onc(-c2ccccc2Cl)c1C(=O)O/N=C(\N)c1ccc([N+](=O)[O-])o1 | n | n | n | n | n | x | x
Cc1cc(O)c(C(=O)/C=C/c2ccc(Cl)cc2)c(=O)o1 | n | n | n | n | 13.2 | n | n
Nc1ncnc2c1ncn2[C@@H]1O[C@H](C(=O)N[C@@H](CCc2ccccc2)C(=O)N2CCN(C(=O)N3CCCCC3)CC2)[C@@H](O)[C@H]1O | n | n | x | n | n | x | x
CCOc1ccc(S(=O)(=O)N2CCCCC2)cc1NC(=O)CN1C(=O)NC(C)(c2ccc(C)cc2)C1=O (configuration not stated) | x | x | n | x | x | x | x
O=[N+]([O-])c1ccccc1-c1ccc(C(=S)N2CCCCC2)o1 | n | n | n | n | 6.8 | n | 7.0
CCCCNc1nnc(SCC(=O)c2c[nH]c3ccccc23)s1 | n | n | n | n | 11.6 | n | n
CC(NC(=O)c1ccc(Br)o1)C1CCCO1 (configuration not stated) | n | n | n | n | n | x | x
Cc1ccc(-c2onc3ccc(C4(C)OCCO4)cc23)cc1 | n | n | n | n | n | x | x
COc1ccc(NC(=O)/C=C/c2ccccc2)cn1 | n | n | n | 11.9 | 8.5 | n | 6.5
O=C(NCc1ccccc1)c1cc(C2CCCCN2S(=O)(=O)Cc2ccccc2)on1 (configuration not stated) | n | n | x | n | n | x | x
COc1ccc(S(=O)(=O)N2CCOCC2)cc1C(=O)NCC(c1ccco1)N1CCCC1 (configuration not stated) | n | n | n | n | n | x | x
